Consider 56 molecules from ChEMBL document CHEMBL3988442, “University of Dundee, Small-Polar-MMV Screening Library” (2021).

Out of some 48,000 compounds screened, about 13,000 (27%) showed an effect of 50% or more. Some of the results follow.

This assay relates to Wolbachia pipientis. Kind of assay: Anti-Wolbachia Cell-Based Screen. Format: functional. Also noted: scale not given: in the data most compounds retested in dose-response had high values. The note with it: 5 µM.
For `Oc1cccc2ccc(CN3CCC4(CCNCC4)C3)nc12`, the “Percent Effect” value is recorded as 2.778%.
For `Cc1noc(CN2CC=C(c3cnn(C4CCS(=O)(=O)C4)c3)CC2)n1` (stereo unspecified), the “Percent Effect” value was -14.25%.
Consider `Cc1ccc(N2C[C@H]3CCN(Cc4ccncc4)C[C@H]3C2)nn1.O=C(O)C(F)(F)F`, for which the “Percent Effect” value amounted to 106.9%.
In the case of `Cc1noc(C)c1CN1CCCC2(CCN(C(=O)C3CC3)C2)C1` (stereo unspecified) it was 106.9%.
As to `Cn1cc(CN2C[C@H]3CN(c4cncnc4)C(=O)[C@H]3C2)cn1.O=C(O)C(F)(F)F`, the “Percent Effect” value turned out to be -0.6359%.
In the case of `Cc1cccc(CN2CC[C@@H]3[C@@H]2CCN3C(=O)Cc2cccs2)n1.O=C(O)C(F)(F)F.O=C(O)C(F)(F)F` it was 101.6%; in that of `CNCc1cn(C[C@H]2C[C@@H]3CCN2C[C@@H]3C(=O)NC2CCCCC2)nn1`, -0.1027%.
Turning to `CCOC[C@H]1CC[C@H]2[C@H](CCN2Cc2c(C)noc2C)O1.O=C(O)C(F)(F)F`, the “Percent Effect” value is listed as 4.615%.
`C[C@H]1C[C@@H]2CCN(Cc3nccs3)C[C@H]2O1`: the “Percent Effect” value is -9.973%.
For `CC(C)CN1CCC2(CC1)CN(C(=O)C(C)C)C2.O=C(O)C(F)(F)F`, the “Percent Effect” value was -9.801%.
For the molecule `c1c[nH]c2nc(C3CCNCC3)nc-2c1`, the “Percent Effect” value came out at 118.5%.
Regarding `Cl.Cl.c1cncc(COC[C@@H]2CCC[C@@]23CNCCO3)c1`, the “Percent Effect” value turned out to be 86.08%.
On to `CCN1CCN(C(=O)c2cn(Cc3ccccc3)c3ncccc23)CC1`, for which the “Percent Effect” value turned out to be 118.7%.
In the case of `Cc1nc(CN2CC[C@H]3C[C@H](c4ccncn4)O[C@@H]3C2)cs1` it was 0.4652%; in that of `O=C(c1ccccc1)N1CCOC2CNCC[C@H]21` (stereo partly specified), 121.8%.
As for `Cc1cc(CN2C[C@@H]3CN(Cc4ccsc4)CCO[C@@H]3C2)no1`, the “Percent Effect” value was determined as -0.7027%.
As for `Cc1cc(C)c(CNCC(O)c2ccc(F)c(F)c2)c(C)c1.Cl` (stereo unspecified), the “Percent Effect” value is listed as 6.678%.
On to `O=C(O)C(F)(F)F.O=C(O)C(F)(F)F.O=S(=O)(C1CC1)N1CCC2(CCCN(Cc3ccccn3)C2)C1` (stereo unspecified), for which the “Percent Effect” value was 113.2%.
Take `CCS(=O)(=O)N1CCC2(C1)C(=O)N(C)CCN2Cc1ccncc1.O=C(O)C(F)(F)F.O=C(O)C(F)(F)F` (stereo unspecified): the “Percent Effect” value is -0.1551%.
In the case of `CN(C)C[C@]12COC[C@H]1CN(Cc1ccc3ccccc3n1)C2.O=C(O)C(F)(F)F.O=C(O)C(F)(F)F.O=C(O)C(F)(F)F`, the “Percent Effect” value worked out at -5.05%.
As for `O=S1(=O)C[C@@H]2[C@H](C1)N(Cc1ncc[nH]1)CCN2Cc1cccnc1`, the “Percent Effect” value is -2.711%.
On to `N#Cc1ccc(N2CCC(OC3CCOCC3)CC2)cc1Cl`, for which the “Percent Effect” value was -7.664%.
In the case of `Cc1cccc(CN2C[C@H](NS(C)(=O)=O)[C@@H]3OCCC[C@@H]32)n1.O=C(O)C(F)(F)F.O=C(O)C(F)(F)F`, the “Percent Effect” value is listed as -8.995%.
Regarding `COCC(=O)NC[C@H]1C[C@@H]2CCN1C[C@@H]2CN1CCc2ccccc21`, the “Percent Effect” value is reported as -6.803%.
Consider `CCc1noc(CC)c1CC(=O)N1CCN(C(C#N)C(C)C)CC1` (stereo unspecified), for which the “Percent Effect” value turned out to be -3.422%.
Consider `CNCCc1nc2cc(F)ccc2[nH]1.Cl.Cl`, for which the “Percent Effect” value was -2.58%.
Turning to `CCN1CCC2(CC1)CN(CCO)c1ccccc12`, the “Percent Effect” value came to -10.11%.
As for `CCO[C@H]1CN(CC2CC2)[C@@H]2CCCO[C@H]12.O=C(O)C(F)(F)F`, the “Percent Effect” value amounted to 109.7%.
Turning to `O=C(O)C(F)(F)F.O=C(O)C(F)(F)F.O=C1NCC[C@]12CN(Cc1cccnc1)C[C@H]2c1ccccc1`, the “Percent Effect” value is reported as -5.552%.
In the case of `CO[C@H]1CN(CC2CCOCC2)[C@@H]2CCCO[C@H]12.O=C(O)C(F)(F)F` it was 117.1%; in that of `CC[C@H]1CN2CC[C@H]1C[C@@H]2CNCc1ccc(N(C)C)cc1`, 11.9%.
Consider `Cc1nc(CC(=O)N(CCN2CCOCC2)Cc2ccco2)c(C)s1`, for which the “Percent Effect” value was 5.284%.
As to `O[C@@]1(CNCCCOc2cccnc2)CCCN2CCCC[C@@H]21`, the “Percent Effect” value is recorded as -22.25%.
Turning to `N#Cc1cccc(CN2CCO[C@@H]3CNC[C@@H]32)c1`, the “Percent Effect” value is on record as -0.4846%.
On to `COc1ncnc(N)c1CNCCc1ccccc1`, for which the “Percent Effect” value was 127.7%.
In the case of `O=C(O)C(F)(F)F.c1cnc(N2CCCC3(COCCN(CC4CC4)C3)C2)nc1` (stereo unspecified) it was -4.915%.
As to `Cc1cccc(CN2C[C@@H](NC(=O)C3CCC3)[C@H]3COC[C@H]32)n1`, the “Percent Effect” value is on record as 5.905%.
As to `CN(C)C(=O)[C@H]1C[C@H]2OCC[C@H]2N(Cc2ccccn2)C1`, the “Percent Effect” value is recorded as -23.53%.
In the case of `CCCN1CCN(C(=O)c2ccc(Cl)cn2)[C@H]2CS(=O)(=O)C[C@H]21` it was 7.172%; in that of `Cn1cc(CN2CCC[C@]3(C[C@H](Oc4ccccn4)CO3)C2)cn1`, 94%.
As for `CC(C)c1cc(N2CCCC3(CCN(C)C3)C2)ncn1` (stereo unspecified), the “Percent Effect” value is 23.89%.
Regarding `Cc1cccc(CN2C(=O)C[C@@H]3[C@@H]2CCN3Cc2ccsc2)n1.O=C(O)C(F)(F)F.O=C(O)C(F)(F)F`, the “Percent Effect” value came to 96.12%.
For `Cc1nnc(N2CCCC3(CN(Cc4ccncc4)CCO3)C2)o1.O=C(O)C(F)(F)F.O=C(O)C(F)(F)F` (stereo unspecified), the “Percent Effect” value was -4.396%.
`Fc1cccnc1N1CCOCC2(CCCNC2)C1` (stereo unspecified): the “Percent Effect” value is -2.668%.
As for `CC(C)N1CCN(C)C2(CCN(C(=O)c3ccnnc3)CC2)C1=O`, the “Percent Effect” value is recorded as -6.646%.
For the molecule `CNC(=O)[C@H]1C[C@@H]2CN(Cc3cccnc3OC)C[C@@H]2N1C(C)C.O=C(O)C(F)(F)F.O=C(O)C(F)(F)F.O=C(O)C(F)(F)F`, the “Percent Effect” value was 5.567%.
In the case of `CCN1CCc2c(CNC(=O)c3nccn3C)cncc2C1.Cl.Cl.Cl`, the “Percent Effect” value turned out to be 11.07%.
For the molecule `CCC1=N[C@@]2(CC[C@@H]3CN(CC)C[C@@H]32)C(=O)N1C`, the “Percent Effect” value was 107.7%.
In the case of `CN(C)CCN1CCCC12CCCN(C(=O)c1cccnc1)C2.O=C(O)C(F)(F)F.O=C(O)C(F)(F)F` (stereo unspecified), the “Percent Effect” value is on record as 118%.
As to `O=C(O)C(F)(F)F.O=C(O)C(F)(F)F.O=C([C@H]1CN(Cc2ccncc2)C[C@H]2OCC[C@@H]12)N1CCCCO1`, the “Percent Effect” value is recorded as 11.08%.
On to `CC(C)N(C)Cc1cncc2c1CCN(CC(=O)N(C)C)C2.Cl.Cl.Cl`, for which the “Percent Effect” value stood at 105.8%.
As to `COc1cc(N2C[C@H]3CN(Cc4ccccn4)C[C@H]3C2)ncn1.O=C(O)C(F)(F)F`, the “Percent Effect” value was 127.8%.
With `Cl.NC1(c2nc(C(F)(F)F)cc(=O)[nH]2)CCCCC1`, the “Percent Effect” value is recorded as -23.28%.
Consider `COCCn1cc(C(=O)NCCS(N)(=O)=O)c2ccccc21`, for which the “Percent Effect” value was 11.42%.
Take `CCN1CCCC12CCN(Cc1cccnc1OC)CC2.O=C(O)C(F)(F)F.O=C(O)C(F)(F)F`: the “Percent Effect” value was 9.255%.
Consider `Cc1cc(NCCc2c[nH]cn2)nc(-c2cccnc2)n1`, for which the “Percent Effect” value was determined as 99.48%.
